Results: PubChem BioAssay (NCATS)
Results filed as inconclusive are left out. Activity calls are given as the source filed them. The call rests on the fitted dose curve; in most records, active means well fitted cell-killing curve with a large enough effect; inconclusive means small, poorly fitted or top-dose-only effect, or effect the other way; inactive means no such curve, though single readings can be large or run the other way.
Potency means the concentration at half of the fitted maximal effect.

Experiment: Quantitative High-Throughput drug screen in 47 multiple myeloma cell lines against the NCATS MIPE library collection: PE2_PLB cell viability assay (AID 1919869); further: nearly all actives have a fitted effect of over 35% in size
Settings: PE2_PLB myeloma cells viability, ATP luminescence, 48 h; series mostly up to 45.8 µM
Excerpt: PI: Beverly A. Mock Ph.D.
Laboratory of Cancer Biology and Genetics,
Center for Cancer Research, National Cancer Institute,
National Institute of Health, Bethesda, Maryland
Drug resistance and disease progression are common in multiple myeloma (MM) patients, underscoring the need for new therapeutic combinations. […] We hypothesized that effective combinations would reduce MYC expression and enhance p16 activity. […] These preclinical data identify potentially useful drug combinations for evaluation in drug-resistant MM and reveal potential mechanisms of combined drug sensitivity.
Described herein is the primary MIPE qHTS used to cherrypick compounds. Validated compounds were then further tested for potential synergistic activiy.
[1] Peat TJ, Gaikwad SM, Dubois W, Gyabaah-Kessie N, Zhang S, Gorjifard S, Phyo Z, Andres M, Hughitt VK, Simpson RM, Miller MA, Girvin AT, Taylor A, Williams D, D'Antonio N, Zhang Y, Rajagopalan A, Flietner E, Wilson K, Zhang X, Shinn P, Klumpp-Thomas C, McKnight C, Itkin Z, Chen L, Kazandijian D, Zhang J, Michalowski AM, Simmons JK, Keats J, Thomas CJ, Mock BA. Drug combinations identified by high-throughput screening promote cell cycle transition and upregulate Smad pathways in myeloma. Cancer Lett. 2023 Aug 1;568:216284. doi: 10.1016/j.canlet.2023.216284. Epub 2023 Jun 24. PMID: 37356470; PMCID: PMC10408729.
SEQUENCE No. (e.g., 1, 2, 3, etc.); […] (e.g., Cells, Incubation, Reagent, etc.); VALUE and DESCRIPTION.
1; Cells; 5 uL; white, solid bottom 1536-well Greiner assay plate.
2; Compounds; 23 nL; Kalypsis pin tool (Wako USA) equipped with a 1536-well pin head to transfer to the assay plates.
3; Incubation; 48 hours; 37C incubation.
4; Reagent;5uL; CellTiter Glo (Promega).
5; Detector; 425V; Luminescence; Viewlux PerkinElmer.
NOTES (numbers refer to Sequence numbers above)
1. The cell-based screening methods employed in this study were like those previously published. Briefly, the corresponding myeloma cell lines were screened in 1,536-well plates with 500 cells, 5-uL per well for inhibition of cell viability (assessed by measuring ATP levels with CellTiterGlo).
2. NCATS MIPE 4.0 library of approved and investigational drugs were added using the Kalypsis pin tool. Wells treated with DMSO only for 100% viability and media only for 0% viability were used as controls.
3. The assay plates were covered and incubated for 48 hours in a 37C, 5% CO2 incubator with controlled humidity.
4. After 48 hours, CellTilter-GloTM luminescent substrate mix (Promega) reagent was added to the assay plate and plates we incubated for 5 min at room temperature.
5. Signal was measured as median relative luminescence units on a ViewLux (PerkinElmer) multiplate reader.
[1] Heske CM, Davis MI, Baumgart JT, Wilson K, Gormally MV, Chen L, Zhang X, Ceribelli M, Duveau DY, Guha R, Ferrer M, Arnaldez FI, Ji J, Tran HL, Zhang Y, Mendoza A, Helman LJ, Thomas CJ. Matrix Screen Identifies Synergistic Combination of PARP Inhibitors and Nicotinamide Phosphoribosyltransferase (NAMPT) Inhibitors in Ewing Sarcoma. Clin Cancer Res. 2017 Dec 1;23(23):7301-7311. doi: 10.1158/1078-0432.CCR-17-1121. Epub 2017 Sep 12. PMID: 28899971; PMCID: PMC6636827.
In the case of N#Cc1cc(NC(=O)Nc2nnc(-c3ccncc3)s2)ccc1-c1cn[nH]c1, the Potency is reported as “inactive”. In the case of CN1CCc2c(c3ccccc3n2Cc2ccc(C(=O)NO)cc2)C1, the Potency is reported as 23500 nM (active). With C=C1CCC2[C@](C)(CO)C(O)CC[C@]2(C)C1CC=C1C(=O)OCC1O (stereo not given in full) the Potency was “inactive”. With Oc1ccc(-c2ccc(-c3cc(Nc4cccc(CNC5CC5)c4)n[nH]3)cc2)c(O)c1 the Potency was 1320 nM (active). With COc1ccc(CCC(=O)c2c(O)cc(O[C@@H]3O[C@H](CO)[C@@H](O)[C@H](O)[C@@H]3O[C@@H]3O[C@@H](C)[C@H](O)[C@@H](O)[C@@H]3O)cc2O)cc1O the Potency was 7430 nM (active). For COC(=O)C1C2CC3c4[nH]c5cc(OC)ccc5c4CCN3CC2CC(OC(=O)c2cc(OC)c(OC)c(OC)c2)C1OC (stereo not given), the Potency was 14800 nM (active). In the case of C#C[C@]1(O)CC[C@@H]2[C@@H]3CCc4cc(O)ccc4[C@H]3CC[C@@]21C, the Potency is reported as 16600 nM (active). In the case of C=CC(=O)Nc1ccc2ncnc(Nc3ccc(OCc4cccc(F)c4)c(Cl)c3)c2c1, the Potency is reported as 590 nM (active). For Cc1ccc(O)c(C(CCN(C(C)C)C(C)C)c2ccccc2)c1 (stereo not given), the Potency was “inactive”. In the case of CN(C)CCN1C(=O)c2cccc3cc(N)cc(c23)C1=O, the Potency is reported as 20900 nM (active). With COC(=O)[C@@H]1CC2=CC(=O)CC[C@]2(C)[C@@]23O[C@@H]2C[C@@]2(C)[C@H](CC[C@@]24CCC(=O)O4)[C@@H]13 the Potency was “inactive”. For CCCCOc1ccc(C(=O)Nc2ccc(F)cc2F)cc1, the Potency was “inactive”. For CN(C)CC(=O)N1CCC(c2ccc(NC(=O)c3ncc(C#N)[nH]3)c(C3=CCCCC3)c2)CC1, the Potency was 20900 nM (active). In the case of CC(C)C[C@H](NC(=O)CNC(=O)c1cc(Cl)ccc1Cl)B1OC(=O)CC(CC(=O)O)(C(=O)O)O1 (stereo not given in full), the Potency is reported as 29.6 nM (active). For O=C(C=CC#Cc1cccc(NS(=O)(=O)c2ccccc2)c1)NO, the Potency was 3320 nM (active). With C=CC(=O)N1CCc2ccc(-n3c(=O)ccc4cnc5ccc(-c6cnn(C)c6)cc5c43)cc21 the Potency was 1660 nM (active). For C[C@@H](Oc1ccc2[nH]nc(C=Cc3cnn(CCO)c3)c2c1)c1c(Cl)cncc1Cl, the Potency was 148 nM (active). In the case of COc1cc(N2CCC(C(N)=O)CC2)ccc1Nc1nc(N)c(Cl)c(Nc2ccccc2S(=O)(=O)C(C)C)n1, the Potency is reported as 418 nM (active). In the case of COc1cccc2c1C(=O)c1c(O)c3c(c(O)c1C2=O)C[C@@](O)(C(=O)CO)C[C@H]3O[C@H]1C[C@H](N)[C@H](O)[C@H](C)O1, the Potency is reported as 118 nM (active). With FC(F)c1nc2ccccc2n1-c1nc(N2CCOCC2)nc(N2CCOCC2)n1 the Potency was 372 nM (active). For C[C@H]1C[C@H]2[C@@H]3CCC4=CC(=O)C=C[C@]4(C)[C@@H]3C(=O)C[C@]2(C)[C@@]1(O)C(=O)CO, the Potency was “inactive”. In the case of NC1=N[C@H]2[C@H](CS[C@H]2CCCCC(=O)O)N1, the Potency is reported as “inactive”. With CC(=O)C1=C(O)C=C2Oc3c(C(C)=O)c(O)c(C)c(O)c3C2(C)C1=O (stereo not given) the Potency was “inactive”. For CS[C@H]1SC[C@@H]2C(=O)N(C)[C@H](C(C)C)C(=O)OC[C@H](NC(=O)c3cnc4ccccc4n3)C(=O)N[C@H](C)C(=O)N(C)[C@@H]1C(=O)N(C)[C@H](C(C)C)C(=O)OC[C@H](NC(=O)c1cnc3ccccc3n1)C(=O)N[C@H](C)C(=O)N2C, the Potency was 1 nM (active). For COc1ccc2c(c1OC)C(=O)OC2[C@H]1c2c(cc3c(c2OC)OCO3)CCN1C (stereo not given in full), the Potency was 372 nM (active). With CC(Cc1ccc(O)c(O)c1)(NN)C(=O)O (stereo not given) the Potency was “inactive”. With C=CC1=C(C(=O)O)N2C(=O)[C@@H](NC(=O)C(=NO)c3csc(N)n3)[C@H]2SC1 the Potency was “inactive”. With COc1ccnc2[nH]cc(C(=O)C(=O)N3CCN(C(=O)c4ccccc4)C[C@@H]3C)c12 the Potency was “inactive”. With COc1cc(C(C)C)c(Oc2cnc(NC(CO)CO)nc2N)cc1I the Potency was 7430 nM (active). With CS(=O)(=O)N1CCc2c(-c3cnc(N)nc3)nc(N3CCOCC3)nc21 the Potency was 296 nM (active). For CC(C)(C)[N+]([O-])=Cc1ccc(S(=O)(=O)O)cc1S(=O)(=O)O, the Potency was “inactive”. In the case of COc1ccc(Nc2cc(-c3cnc(N)nc3)nc(N3CCOCC3)n2)cn1, the Potency is reported as 3320 nM (active). With COc1cc2ncnc(Nc3cccc(Br)c3)c2cc1OC the Potency was 5900 nM (active). For CCNC(=O)Nc1ccc(-c2nc3c(c(N4CCOC[C@H]4C)n2)CCN(C2COC2)C3)cc1, the Potency was 1180 nM (active). For c1ccc(CNc2nc(NCc3ccccc3)c3ccccc3n2)cc1, the Potency was 11800 nM (active). With N[C@H]1CN(c2c(F)cc3c(=O)c(C(=O)O)cn(C4C[C@@H]4F)c3c2Cl)CC12CC2 (stereo not given in full) the Potency was “inactive”. In the case of COc1cc(O)c2c(c1)C1OC1C[C@H](O)[C@H](O)C(=O)C=CC[C@H](C)OC2=O (stereo not given in full), the Potency is reported as 2350 nM (active). For C[C@@H]1[C@H](C)CC[C@]2(C(=O)O)CC[C@]3(C)C(=CC[C@@H]4[C@@]5(C)C[C@@H](O)[C@H](O)[C@@](C)(CO)[C@H]5CC[C@]43C)[C@@H]12, the Potency was “inactive”. In the case of CCC(C=C[C@@H]1OC(=O)C=C[C@H]1C)=C[C@H](C)CC=CC(C)=C[C@@H](C)C(=O)[C@@H](C)[C@H](O)[C@@H](C)CC(C)=CC(=O)O, the Potency is reported as 19.6 nM (active). For CCCc1nc(C(C)(C)O)c(C(=O)O)n1Cc1ccc(-c2ccccc2-c2nn[nH]n2)cc1, the Potency was “inactive”.
